Experimental findings from PubChem BioAssay (EPA / NIEHS) are described below.

Calls of active or inactive are those of the source. How the source made its calls: active means hit-call score of the fitted dose curve at least 0.9, where 1 is the maximum; inactive means score below 0.9.

This experiment can be described thus: APR_HepG2_MicrotubuleCSK_1hr: Apredica 1-hour HepG2 Assay for Microtubule CSK Stabilty (AID 2282669). As to conditions: HepG2 microtubule cytoskeleton imaging, actives raise or lower the signal. On the procedure: APR_HepG2_1hr is a cell-based, multiplexed-readout assay that uses HepG2, a human liver cell line, with measurements taken at 1 hour after chemical dosing in a 384-well plate.APR_HepG2_MicrotubuleCSK_1hr is one of 10 assay component(s) measured or calculated from the APR_HepG2_1hr assay. It is designed to make measurements of protein conformation, a form of conformation reporter, as detected with fluorescence intensity signals by HCS Fluorescent Imaging technology.Data from the assay component APR_HepG2_MicrotubuleCSK_1hr was analyzed into 1 assay endpoint. This assay endpoint, APR_HepG2_MicrotubuleCSK_1hr, was analyzed with bidirectional fitting relative to DMSO as the negative control and baseline of activity. Using a type of conformation reporter, measures of protein for gain or loss-of-signal activity can be used to understand the signaling at the cellular-level. Furthermore, this assay endpoint can be referred to as a primary readout, because this assay has produced multiple assay endpoints where this one serves a signaling function. To generalize the intended target to other relatable targets, this assay endpoint is annotated to the cell morphology intended target family, where the subfamily is cell conformation.
Cells were treated with dimethyl sulfoxide (DMSO) as a solvent control at a final concentration of 0.5% v/v or with compounds in DMSO with a resulting final DMSO concentration of 0.5% v/v. Compound treatment was done at concentrations of 0.39, 0.78, 1.56, 3.12, 6.24, 12.5, 25, 50, 100, and 200 uM in duplicate on each plate. Cells were treated with compounds for 1, 24, or 72 hr. Carbonyl […] m-chloro-phenylhydrazone (CCCP) and taxol were used as positive controls for mitochondrial function and cytoskeletal stability, respectively; DMSO served as the negative control for this experiment. Cells were fixed by the direct addition of 50 uL formaldehyde in Hank's Balanced Salt Solution (HBSS) to a final concentration of 3.7%. After incubation in the fixation medium for 30 min at room temperature (293-298 K), cells were rinsed twice with HBSS and treated with cell permeabilization buffer (16 uL of 0.5% Triton X-100) for 10 min at room temperature (293-298 K) before labeling. For mitochondrial membrane potential and mitochondrial measurements, pre-fixed cells were incubated with 50 uL of MitoTracker Red CMXRos (Invitrogen) at a concentration of 250 nM for 30 min before fixation. In the remaining cases, post-fixed cells were labeled by incubation with a multiplexed mixture of primary antibodies in HBSS for 60 min at room temperature (293-298 K) to detect immunoreactivity of c-Jun (1:500), phospho-histone H3 (1:100), phospho-histone H2A.x (1:200), p53 (1:400), alpha-tubulin (1:200) and Hoechst 33342 (2 ug/mL). Cells were labeled for multiplexed imaging on two separate plates: a) Hoechst 33342, MitoTracker Red, phospho-histone H3, and alpha-tubulin, and b) Hoechst 33342, phospho-histone H2A.x, and c-Jun. A final rinse with HBSS (50 uL) was performed before analysis. The primary and secondary antibodies for the proteins were phospho-histone H3 (rabbit anti-phospho-histone H3 and FITC-donkey anti-rabbit IgG), phospho-histone H2A.x (mouse anti-phospho-histone H2A.x and FITC-donkey anti-mouse IgG), c-Jun (rabbit anti-phospho-c-Jun and Cy3-donkey anti-rabbit IgG), p53 (sheep anti-p53 and Cy5-donkey anti-sheep IgG), alpha-tubulin (mouse anti-alpha-tubulin and Cy5-donkey anti-mouse IgG). These antibodies are available as the CellCiphr HepG2 assay kit (Millipore).Digital images of each well were captured using a Cellomics ArrayScan VTI (Thermo Scientific Cellomics) (0.8 NA objective, 0.63x optical coupler, and XF-93 filter set) at 20x magnification. The images were acquired using the autofocus feature of the ArrayScan instrument, which entails the following steps. First, the camera focuses on channel 1 (Hoechst 33342), where nuclei are identified. Second, a Z offset of 1 um is used for capturing mitochondria (MitoTracker Red). […]
In the case of `CCCCC(CC)COC(=O)c1ccccc1C(=O)O` (stereo not given), the outcome was inactive.
As for `COc1nc(C)nc(NC(=O)NS(=O)(=O)c2ccccc2OCCCl)n1`, the result was inactive.
For `COC(=O)c1cccc(C)c1S(=O)(=O)NC(=O)Nc1nc(OCC(F)(F)F)nc(N(C)C)n1`, the outcome was inactive.
With `CC1(C)C(C=C(Cl)Cl)C1C(=O)OCc1cccc(Oc2ccccc2)c1` (stereo not given) the entry was “inactive”; with `COc1c(Cl)ccc(Cl)c1C(=O)O`, “inactive”.
With `S=C([S-])NCCNC(=S)[S-].[Mn+2]` the entry was “inactive”.
Turning to `COC(=O)c1c(Cl)nn(C)c1S(=O)(=O)NC(=O)Nc1nc(OC)cc(OC)n1`, the outcome was inactive.
Regarding `CCCOC(=O)c1ccc(C(=O)OCCC)nc1`, the call was inactive.
On to `CCCCOC(=O)[C@@H](C)Oc1ccc(Oc2ccc(C(F)(F)F)cn2)cc1`, for which the compound was classed as inactive.
As to `CCOC(=O)C(C)Oc1ccc(Oc2cnc3cc(Cl)ccc3n2)cc1` (stereo not given), the compound was called inactive.
As to `COC(=O)CSc1cc(N=c2sc(=O)n3n2CCCC3)c(F)cc1Cl`, the compound was classed as inactive.
Take `O=C(Nc1ccc([N+](=O)[O-])cc1Cl)c1cc(Cl)ccc1O`: the compound was classed as inactive.
For `CCOC(=O)NCCOc1ccc(Oc2ccccc2)cc1`, the call was inactive.
With `CCCCOC(=O)C(C)Oc1ccc(Oc2ccc(C(F)(F)F)cn2)cc1` (stereo not given) the entry was “inactive”; with `COC(=O)c1ccccc1C(=O)O`, “inactive”.
Consider `CCCOC(=O)NCCCN(C)C`, for which the call was inactive.
`CC(C)(c1ccc(O)cc1)c1ccc(O)cc1`: the call was inactive.
Regarding `CCC(O)=C1C(=O)CC(C(=O)O)CC1=O` (stereo not given), the result was inactive.
As for `COC(=O)c1ccc(I)cc1S(=O)(=O)NC(=O)Nc1nc(C)nc(OC)n1`, the compound was called inactive.
Regarding `c1ccc(Nc2ccccc2)cc1`, the result was inactive.
Consider `Oc1ccc(C(c2ccc(O)cc2)C(Cl)(Cl)Cl)cc1`, for which the call was inactive.
On to `c1ccc2[nH]c(-c3cscn3)nc2c1`, for which the compound was called inactive.
With `CCCCCOC(=O)COc1cc(N2C(=O)C3=C(CCCC3)C2=O)c(F)cc1Cl` the entry was “inactive”; with `OB(O)O`, “inactive”.
Consider `COC(=O)c1ccccc1S(=O)(=O)NC(=O)Nc1nc(OC(F)F)cc(OC(F)F)n1`, for which the call was inactive.
On to `CN(C)C(=O)Nc1ccc(Cl)c(Cl)c1`, for which the call was inactive.
The result for `C=CCOC(Cn1ccnc1)c1ccc(Cl)cc1Cl` (stereo not given) reads “inactive”; that for `CCCCOCCOCCOCc1cc2c(cc1CCC)OCO2`, “inactive”; that for `CCOC(=O)C(C)Oc1ccc(Oc2nc3ccc(Cl)cc3o2)cc1` (stereo not given), “inactive”.
On to `CC(C)(C)[C@@H](O)[C@@H](Cc1ccc(Cl)cc1)n1cncn1`, for which the compound was called inactive.
`CCNc1nc(N)nc(Cl)n1`: the compound was classed as inactive.
In the case of `COCCO`, the compound was called inactive.
For `S=C(S)NCCNC(=S)S.[Mn+2].[S-]C([S-])=NCCN=C([S-])[S-].[Zn+2]`, the compound was called inactive.
With `Cc1nn(C)c(Oc2ccccc2)c1C=NOCc1ccc(C(=O)OC(C)(C)C)cc1` the entry was “inactive”.
`CCCN(CCC)C(=O)SCC`: the result was inactive.
The result for `O=C(O)C1(C(=O)Nc2ccc(Cl)cc2Cl)CC1` reads “inactive”; that for `CCSC(=O)N(CC(C)C)CC(C)C`, “inactive”; that for `CCN(Cc1c(F)cccc1Cl)c1c([N+](=O)[O-])cc(C(F)(F)F)cc1[N+](=O)[O-]`, “inactive”.
As for `CCCCCCC(C)OC(=O)COc1nc(F)c(Cl)c(N)c1Cl` (stereo not given), the outcome was inactive.
Turning to `CCC(C)OC(=O)N1CCCCC1CCO` (stereo not given), the compound was classed as inactive.
